The full ranking holds about 16,000 sequences; the median of “rpm ratio (pull-down/input)” is about 0.5, and the highest 2% start at about 5.5. Shown is part of a subset that was picked to be rich in the highest values.
Target: T1, MBP-FoxP3dN (Mus musculus, UniProt Q99JB6 188-423)
T1 sequence: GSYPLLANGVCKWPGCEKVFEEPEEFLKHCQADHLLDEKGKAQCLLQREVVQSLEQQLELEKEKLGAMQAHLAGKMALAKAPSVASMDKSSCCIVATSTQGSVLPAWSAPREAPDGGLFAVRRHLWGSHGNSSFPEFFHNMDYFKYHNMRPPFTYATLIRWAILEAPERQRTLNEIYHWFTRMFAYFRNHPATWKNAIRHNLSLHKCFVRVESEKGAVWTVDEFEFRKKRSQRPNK
Assay: PD-seq (MBP pull-down with sequencing); 20 mM Tris-HCl pH 7.5, 100 mM NaCl, 1.5 mM MgCl2, 0.4 uM protein, 0.1 uM dsDNA library, 30 min, room temperature, amylose pull-down; high values mean tight binding
Conditions: protein: recombinant; tags: His6-MBP; chain copies: 2; dsDNA, one strand shown
How it was run: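 Protein and DNA were mixed at 0.4 µM and 0.1 µM and held for 30 min at room temperature in Tris pH 7.5 buffer with NaCl and MgCl2; the protein was a His6-MBP-tagged, N-terminally truncated mouse FoxP3 or FoxP1 fragment from E. coli, and the DNA a Klenow-filled double-stranded degenerate library. Amylose resin captured the complexes, which were washed three times. Binding is read as reads-per-million enrichment of pull-down versus input after Illumina sequencing, with replicates pooled.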

Sequence | binding signal
GATGATTGTTCTCCCAGCTGATGAATTGTTTTATTCGAGTAAACAAATTTTCCTAATCTTTCTGTTCAAGCGCCATCTAC | 1.66 RPM ratio (pull-down/input)
GATGATTGTTCTCCCAGCTGATGAATTGATCTAATCGAGTAAACAAATTTTCCTAATCTTTCTGTTCAAGCGCCATCTAC | 0.356 RPM ratio (pull-down/input)
GATGATTGTTCTCCCAGCTGATGAATTGTGGGGGTCGAGTAAACAAATTTTCCTAATCTTTCTGTTCAAGCGCCATCTAC | 0.783 RPM ratio (pull-down/input)
GATGATTGTTCTCCCAGCTGATGAATTGTGTTATTCGAGTAAACAAATTTTCCTAATCTTTCTGTTCAAGCGCCATCTAC | 7.88 RPM ratio (pull-down/input)
GATGATTGTTCTCCCAGCTGATGAATTATTTTGGTCGAGTAAACAAATTTTCCTAATCTTTCTGTTCAAGCGCCATCTAC | 0.995 RPM ratio (pull-down/input)
GATGATTGTTCTCCCAGCTGATGAATTCTTAGCCTCGAGTAAACAAATTTTCCTAATCTTTCTGTTCAAGCGCCATCTAC | 0.373 RPM ratio (pull-down/input)
GATGATTGTTCTCCCAGCTGATGAATTGCTGTTATCGAGTAAACAAATTTTCCTAATCTTTCTGTTCAAGCGCCATCTAC | 2.06 RPM ratio (pull-down/input)
GATGATTGTTCTCCCAGCTGATGAATTGCGCAATTCGAGTAAACAAATTTTCCTAATCTTTCTGTTCAAGCGCCATCTAC | 5.72 RPM ratio (pull-down/input)
GATGATTGTTCTCCCAGCTGATGAATTCATGCATTCGAGTAAACAAATTTTCCTAATCTTTCTGTTCAAGCGCCATCTAC | 5.77 RPM ratio (pull-down/input)
GATGATTGTTCTCCCAGCTGATGAATTGGAACTCTCGAGTAAACAAATTTTCCTAATCTTTCTGTTCAAGCGCCATCTAC | 0.343 RPM ratio (pull-down/input)
GATGATTGTTCTCCCAGCTGATGAATTGTAGACATCGAGTAAACAAATTTTCCTAATCTTTCTGTTCAAGCGCCATCTAC | 0.874 RPM ratio (pull-down/input)
GATGATTGTTCTCCCAGCTGATGAATTGTTATATTCGAGTAAACAAATTTTCCTAATCTTTCTGTTCAAGCGCCATCTAC | 1.27 RPM ratio (pull-down/input)
GATGATTGTTCTCCCAGCTGATGAATTTTTTATATCGAGTAAACAAATTTTCCTAATCTTTCTGTTCAAGCGCCATCTAC | 0.31 RPM ratio (pull-down/input)
GATGATTGTTCTCCCAGCTGATGAATTGTGTCCCTCGAGTAAACAAATTTTCCTAATCTTTCTGTTCAAGCGCCATCTAC | 2.1 RPM ratio (pull-down/input)
GATGATTGTTCTCCCAGCTGATGAATTCTGTTATTCGAGTAAACAAATTTTCCTAATCTTTCTGTTCAAGCGCCATCTAC | 6.72 RPM ratio (pull-down/input)
GATGATTGTTCTCCCAGCTGATGAATTTTTTAGTTCGAGTAAACAAATTTTCCTAATCTTTCTGTTCAAGCGCCATCTAC | 0.299 RPM ratio (pull-down/input)
GATGATTGTTCTCCCAGCTGATGAATTCTGTATGTCGAGTAAACAAATTTTCCTAATCTTTCTGTTCAAGCGCCATCTAC | 4.95 RPM ratio (pull-down/input)
GATGATTGTTCTCCCAGCTGATGAATTCTTGCTGTCGAGTAAACAAATTTTCCTAATCTTTCTGTTCAAGCGCCATCTAC | 0.508 RPM ratio (pull-down/input)

Sequence | binding signal
GATGATTGTTCTCCCAGCTGATGAATTATGCATTTCGAGTAAACAAATTTTCCTAATCTTTCTGTTCAAGCGCCATCTAC | 7.25 RPM ratio (pull-down/input)
GATGATTGTTCTCCCAGCTGATGAATTTCGCGCATCGAGTAAACAAATTTTCCTAATCTTTCTGTTCAAGCGCCATCTAC | 1.42 RPM ratio (pull-down/input)
GATGATTGTTCTCCCAGCTGATGAATTGCGGTCATCGAGTAAACAAATTTTCCTAATCTTTCTGTTCAAGCGCCATCTAC | 1.01 RPM ratio (pull-down/input)
GATGATTGTTCTCCCAGCTGATGAATTGGTTATGTCGAGTAAACAAATTTTCCTAATCTTTCTGTTCAAGCGCCATCTAC | 2.38 RPM ratio (pull-down/input)
GATGATTGTTCTCCCAGCTGATGAATTGCCTCTCTCGAGTAAACAAATTTTCCTAATCTTTCTGTTCAAGCGCCATCTAC | 1.04 RPM ratio (pull-down/input)
GATGATTGTTCTCCCAGCTGATGAATTCTGTGCATCGAGTAAACAAATTTTCCTAATCTTTCTGTTCAAGCGCCATCTAC | 1.52 RPM ratio (pull-down/input)
GATGATTGTTCTCCCAGCTGATGAATTGTTTCTTTCGAGTAAACAAATTTTCCTAATCTTTCTGTTCAAGCGCCATCTAC | 1.93 RPM ratio (pull-down/input)
GATGATTGTTCTCCCAGCTGATGAATTTTGTCTCTCGAGTAAACAAATTTTCCTAATCTTTCTGTTCAAGCGCCATCTAC | 2.39 RPM ratio (pull-down/input)
GATGATTGTTCTCCCAGCTGATGAATTCGTCGGGTCGAGTAAACAAATTTTCCTAATCTTTCTGTTCAAGCGCCATCTAC | 0.574 RPM ratio (pull-down/input)
GATGATTGTTCTCCCAGCTGATGAATTCCGCCTTTCGAGTAAACAAATTTTCCTAATCTTTCTGTTCAAGCGCCATCTAC | 5.55 RPM ratio (pull-down/input)
GATGATTGTTCTCCCAGCTGATGAATTTTTTTGATCGAGTAAACAAATTTTCCTAATCTTTCTGTTCAAGCGCCATCTAC | 0.23 RPM ratio (pull-down/input)
GATGATTGTTCTCCCAGCTGATGAATTCTTTGCCTCGAGTAAACAAATTTTCCTAATCTTTCTGTTCAAGCGCCATCTAC | 0.403 RPM ratio (pull-down/input)
GATGATTGTTCTCCCAGCTGATGAATTTGTGGTGTCGAGTAAACAAATTTTCCTAATCTTTCTGTTCAAGCGCCATCTAC | 6.2 RPM ratio (pull-down/input)
GATGATTGTTCTCCCAGCTGATGAATTTAGCCCGTCGAGTAAACAAATTTTCCTAATCTTTCTGTTCAAGCGCCATCTAC | 1.59 RPM ratio (pull-down/input)
GATGATTGTTCTCCCAGCTGATGAATTACCCTGATCGAGTAAACAAATTTTCCTAATCTTTCTGTTCAAGCGCCATCTAC | 0.253 RPM ratio (pull-down/input)
GATGATTGTTCTCCCAGCTGATGAATTTGTATTCTCGAGTAAACAAATTTTCCTAATCTTTCTGTTCAAGCGCCATCTAC | 5.9 RPM ratio (pull-down/input)
GATGATTGTTCTCCCAGCTGATGAATTTGTGCGCTCGAGTAAACAAATTTTCCTAATCTTTCTGTTCAAGCGCCATCTAC | 1.87 RPM ratio (pull-down/input)
GATGATTGTTCTCCCAGCTGATGAATTCTGGCCATCGAGTAAACAAATTTTCCTAATCTTTCTGTTCAAGCGCCATCTAC | 1.12 RPM ratio (pull-down/input)

Reference: article PMC12820563, “FoxP3 forms a head-to-head dimer in vivo and stabilizes its multimerization on adjacent microsatellites”
